Screening data: PubChem, Broad Institute
Compounds with a hit are over-represented: about 1.7% of the library has one in this group of screens.
Vif imaging = inhibitors of HIV Vif. inhibition, % at 7.49 µM. 340,000 tested, 0.35% active. HEK293T cells, Vif self-association by quenched fluorescence, imaging, 24 h; in the data active = inhibition above about 50%, passing the limit was not always enough
FGF22 binding = FGF22 (human) thermal shift binding; 340,000 tested, 1.5% active; activity (Tm shift, normalised), % at 9.99 µM; recombinant FGF22 thermal shift, SYPRO orange fluorescence; percent of sucrose octasulfate shift, DMSO zero; Q9HCT0;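 active = mean Tm shift, scaled 0 neutral to 100 positive control, at about 1.3% or above, every replicate too, limit read from the data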
Target sequence (Q9HCT0 whole entry, looked up): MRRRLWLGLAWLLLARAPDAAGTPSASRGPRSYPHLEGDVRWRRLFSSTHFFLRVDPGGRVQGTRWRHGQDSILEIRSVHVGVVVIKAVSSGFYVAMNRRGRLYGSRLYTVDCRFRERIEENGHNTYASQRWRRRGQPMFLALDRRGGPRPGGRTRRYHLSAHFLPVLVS
F508del corr = CFTR F508del correction in bronchial cells; CFBE cells, YFP halide quenching; stimulated with forskolin plus potentiator P3; % fluorescence drop versus neutral controls; activity (quench increase), % at 7.58 µM; 350,000 tested, 0.36% active; AID 720511;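 active = mean added fluorescence quench of at least 8% versus neutral control, with both replicates also reaching 8%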;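 note: cells transiently co-express mutant CFTR-F508del with the halide-sensitive YFP; corrector assay measuring rescue of mutant channel to the surface after 24 h compound exposure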
Numbers without * were called inactive; . = no result shown.

SMILES	Vif imaging	FGF22 binding	F508del corr
CN1CCN(C(=O)C[C@@H]2C=C[C@@H](NC(=O)Nc3ccccc3F)[C@H](CO)O2)CC1	.	0.1	1.3
COc1cccc(Oc2ccc(N/C=C/C(=O)C(C)(C)C)cc2)c1	1.3	43.6*	2.0
COc1ccc(NC(=O)Nc2ccc3c(c2)C(=O)N([C@H](C)CO)C[C@H](C)[C@@H](CN(C)S(=O)(=O)c2cn(C)cn2)OCCCC[C@H](C)O3)cc1	.	1.4*	-2.2
C[C@@H]1CN([C@@H](C)CO)C(=O)Cc2cc(NC(=O)Nc3cccc4ccccc34)ccc2O[C@H]1CN(C)Cc1ccncc1	.	2.4*	1.3
COc1ccc(CN(C)C[C@@H]2Oc3c(NC(=O)Nc4ccc(F)cc4)cccc3C(=O)N([C@H](C)CO)C[C@H]2C)cc1	.	-0.1	3.6
COc1cc(/C=C2\S/C(=N/S(=O)(=O)Cc3ccccc3)NC2=O)c([N+](=O)[O-])cc1OC	-2.1	1.0	0.2
CSc1nc2ccccc2n1Cc1cccc([N+](=O)[O-])c1	-0.5	44.0*	2.3
C[C@H]1CN([C@@H](C)CO)C(=O)Cc2cc(NC(=O)CCCCCC(=O)Nc3ccccc3N)ccc2O[C@H]1CN(C)S(=O)(=O)c1ccccc1	.	0.0	0.6
CCN(C(=O)Cc1c(C(=O)O)n(C)c2ccccc12)c1cc(OC)ccc1OC	-30.0	-0.2	-1.0
O=S(=O)(c1ccc(Cl)c(NC(=S)Nc2cccc(O)c2)c1)N1CCOCC1	2.1	1.7*	.
Cc1cc(C)c(NC(=O)c2ccccc2C(=O)c2ccccc2)c(C)c1	8.2	43.1*	-0.9
Cc1cc(N2CCC(C)CC2)c(F)cc1[N+](=O)[O-]	-10.0	.	.
CC1CN(S(=O)(=O)c2ccc(C(=O)NCCCn3ccnc3)cc2)CC(C)O1 (stereo not drawn)	52.2*	0.1	-3.7
CC1(c2ccccc2)NC(=O)N(CC#N)C1=O (stereo not drawn)	5.6	0.1	0.9
COCCNC(=O)[C@@H]1[C@@H](CO)[C@@H]2Cn3c(ccc(-c4ccccc4OC)c3=O)[C@@H]2N1C(=O)C1CCC1	.	.	-1.2
O=C(NCC1CCCO1)C(c1ccc(F)cc1)N(Cc1ccc2c(c1)OCO2)C(=O)c1ccc(CN2CCOCC2)o1 (stereo not drawn)	.	43.0*	4.6
Cc1ccnc(N2C(=O)c3ccccc3C2=O)c1	-7.9	-0.1	-0.1
CSc1nc2c([nH]1)c(=S)n(C)c(=O)n2C	5.7	43.3*	2.0
C[C@H]1CN([C@@H](C)CO)C(=O)c2cccc(NC(=O)c3cnccn3)c2O[C@H]1CN(C)C	.	-0.2	0.5
COc1cccc(S(=O)(=O)N[C@H]2CC[C@@H](CCn3cc(-c4ccccc4OC)nn3)O[C@H]2CO)c1	.	0.1	0.6
O=c1oc2ccccc2c(Nc2ccccc2O)c1[N+](=O)[O-]	-2.7	0.0	-3.9
CCc1csc(N2[C@@H](C#N)[C@H](c3ccc(-c4cccc(F)c4)cc3)[C@@H]2CO)n1	.	-0.2	-3.1
C[C@@H](O)C#Cc1ccc2c(c1)O[C@H](CN(C)C(=O)C1CCC1)[C@@H](C)CN([C@@H](C)CO)S2(=O)=O	.	-0.5	2.1
C/C=C/c1ccc([C@@H]2[C@H]3CN(C(=O)Nc4ccc(F)cc4)CCCCN3[C@H]2CO)cc1	.	-0.1	0.0
COc1ccc(S(=O)(=O)Nc2ccc3c(c2)C(=O)N([C@H](C)CO)C[C@H](C)[C@@H](CN(C)S(=O)(=O)c2c(C)noc2C)OCCCC[C@@H](C)O3)cc1	.	-0.1	-0.6
SMILES	Vif imaging	FGF22 binding	F508del corr
CC(C)N(C(=O)[C@H]1C[C@H](CC(=O)NCCN2CCOCC2)C(=O)N2CCc3c([nH]c4cc(CCC(=O)N(C)C)ccc34)[C@]12C)C(C)C	103.1*	-0.2	-0.3
CCN1C(=O)C(CC(=O)Nc2ccc(F)cc2)N(CCc2ccc(OC)cc2)C1=S (stereo not drawn)	0.2	44.0*	4.1
Cc1ccccc1-c1nn(-c2ccc(F)cc2F)cc1CNCC(C)O (stereo not drawn)	-8.2	0.1	0.9
C[C@@H]1CN([C@H](C)CO)S(=O)(=O)c2ccc(C#CCN(C)C)cc2O[C@H]1CN(C)Cc1cccnc1	.	0.4	0.6
CCSc1nnc(-c2ccccc2NC(=O)CC)c(=O)[nH]1	6.2	.	.
Cc1cc(NC(=O)c2cncc(Br)c2)ccc1NC(=O)c1cc2ccccc2o1	104.4*	-0.1	-2.8
O=C(C[C@@H]1C=C[C@@H](NC(=O)c2ccc(F)cc2)[C@@H](CO)O1)NCCc1ccncc1	.	-0.2	0.8
C=CCN(C(=O)c1csnn1)C(C(=O)NCc1ccc(F)cc1)c1ccccc1F (stereo not drawn)	4.8	42.9*	0.9
CN(C[C@@H]1[C@H](c2ccccc2)[C@@H](CO)N1C(=O)C1CCC1)C(=O)c1ccccn1	.	0.1	-1.2
Cc1noc(C)c1S(=O)(=O)Nc1ccc2c(c1)C(=O)N([C@H](C)CO)C[C@H](C)[C@@H](CN(C)C(=O)Cc1ccccc1)OCCCC[C@H](C)O2	.	-0.8	-1.4
Cc1cc(C)cc(OCc2nnc(N)s2)c1	8.8	0.0	-0.2
COc1ccc(C2=Nn3c(nnc3-c3ccccc3OC)SC2)cc1OC1CCOC1 (stereo not drawn)	8.0	0.0	9.7*
COc1cc2c(-c3ccccc3)c(C)oc2cc1/C=N/NC(N)=S	4.8	0.4	8.1*
CC1(Cc2ccc(Cl)c(Cl)c2)C(=O)Nc2c(Cl)ccc(Cl)c21 (stereo not drawn)	-3.6	0.0	3.7
CCCCSc1nn[nH]n1	52.0*	0.0	-0.1
O=C1C=CN(C2OC(CO)C(O)C2O)C(=O)C1 (stereo not drawn)	0.4	-0.2	9.7*
CSc1ccccc1C(=O)C1CCCN(C(=O)c2cc(C(C)C)no2)C1 (stereo not drawn)	2.2	0.2	-2.4
COc1cc(/C=C/C(=O)O)cc(S(=O)(=O)Nc2ccc3[nH]c(=O)[nH]c3c2)c1OC	3.2	-0.5	0.3
O=C(C[C@H]1CC[C@@H]2[C@H](COC[C@@H](O)CN2CC2CCOCC2)O1)N1CCOCC1	.	0.5	-1.4
COc1ccc(N/N=C(/C(N)=O)C2=NC(C)(C)Cc3ccccc32)cc1	-0.6	-0.4	.
COc1ccc(CNC(=O)C[C@@H]2C[C@@H]3c4cc(NC(=O)CN(C)C)ccc4O[C@@H]3[C@H](CO)O2)cc1	.	0.7	-3.4
CCC(=O)Nc1ccc2c(c1)C(=O)N(C)C[C@H](OC)[C@@H](C)CN(Cc1ccccc1C(=O)O)[C@H](C)CO2	.	0.2	1.8
Cc1ccc(S(=O)(=O)N(C)c2ccc(C)c([N+](=O)[O-])c2)cc1	13.5	43.4*	-1.0
CNC[C@H]1Oc2c(N)cccc2C(=O)N([C@@H](C)CO)C[C@@H]1C	.	0.0	-0.7
C[C@@H]1CN([C@H](C)CO)S(=O)(=O)c2ccc(C3=CCCCC3)cc2O[C@@H]1CN(C)C(=O)CN(C)C	.	0.7	2.7
SMILES	Vif imaging	FGF22 binding	F508del corr
COc1ccc(Nc2nc(N)nc(CSc3nnc(N)s3)n2)cc1	11.3	.	.
CC(NC(=O)c1ccccc1F)c1ccccc1 (stereo not drawn)	-4.5	0.1	-5.7
O=C(NC1=NCCS1)c1ccc(Cl)c(S(=O)(=O)N2CCCC2)c1	9.8	43.3*	-1.0
O=S(=O)([N-]c1nc2ccccc2nc1-[n+]1ccccc1)c1ccc(F)cc1	-7.6	44.7*	-3.3
CCOC(=O)c1ccc(-c2c(-c3cc(OC)c(OC)c(OC)c3)noc2C)cc1F	.	-0.2	16.2*
O=C(O)COc1ccc(Oc2ccccc2)cc1	0.7	.	.
